Screening results from PubChem BioAssay.
GluA2 TARP mod – modulators of GluA2-stargazin AMPA receptor complexes, primary screen, cell-based, membrane potential dye. Voltage-dependent calcium channel gamma-2 subunit (Mus musculus) + Glutamate receptor 2 …. HEK293 GluA2+stargazin, membrane potential dye (FDSS), glutamate EC50; hits were called plate by plate, in both directions. calls only at 30 µM. hit rate 3.5% among 40,000;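 active means any of four per-well response measures lying three or more SD from its plate-wide compound average, in either direction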
GIRK2 act – activators of NPY4-receptor-primed GIRK2 channels, summary, cell-based, HEK293, thallium flux; activation (% efficacy), % for hits at 37.5 µM; HEK293 GIRK2/NPY4 cells, thallium flux fluorescence; G protein-activated inward rectifier potassium channel 2 (Homo sapiens), P48051; 34,000 tested, under 10 active;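 active means primary screen hit, no activity in plain HEK293 cells, and in GIRK2-only cells above 5% efficacy rising with concentration; inactive means the rest, including fluorescent compounds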;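 further: efficacy is normalized control-subtracted fluorescence 15 s after thallium addition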
Target sequence (P48051 whole entry, looked up): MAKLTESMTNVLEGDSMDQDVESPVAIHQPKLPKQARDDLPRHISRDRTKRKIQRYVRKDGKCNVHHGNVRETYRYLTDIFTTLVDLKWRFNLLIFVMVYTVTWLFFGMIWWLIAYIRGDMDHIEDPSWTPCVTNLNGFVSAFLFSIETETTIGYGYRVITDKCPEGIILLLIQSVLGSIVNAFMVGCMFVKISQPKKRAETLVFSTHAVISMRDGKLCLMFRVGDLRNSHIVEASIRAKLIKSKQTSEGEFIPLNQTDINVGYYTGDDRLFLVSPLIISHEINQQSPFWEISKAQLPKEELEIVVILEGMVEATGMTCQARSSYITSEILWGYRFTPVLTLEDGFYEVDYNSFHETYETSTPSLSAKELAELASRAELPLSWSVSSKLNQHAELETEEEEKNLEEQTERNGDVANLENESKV
Active calls of the source: *; i = inactive; / = not tested or not shown; + = active, no number. This excerpt belongs to a sample that is enriched for hits.

SMILES | GluA2 TARP mod | GIRK2 act
Cc1c(C)n2c3c(=O)n(CCCc4ccccc4)c(=O)n(C)c3nc2n1C(C)C | + | i
CS(=O)(=O)N1CCCc2cc(NC(=O)c3cccc([N+](=O)[O-])c3)ccc21 | i | /
CC(C)c1cc(=O)[nH]c(-n2nc(C3CC3)cc2NC(=O)C(C)(C)C)n1 | i | i
O=C(/C=C/c1ccc2c(c1)OCO2)NCC1CCN(C(=O)c2cc3ccccc3o2)CC1 | + | i
COC(=O)C1=C(CS(=O)(=O)c2ccc(OC)c(OC)c2)NC(=O)NC1c1cccc(Cl)c1 (centres undefined) | i | /
O=C(CS(=O)(=O)Cc1ccccc1)Nc1nc(-c2cc([N+](=O)[O-])cs2)cs1 | i | i
Cc1csc(C(=O)NCC2(O)CCOCC2)c1 | / | i
Cc1ncn(CC(=O)N2CCCC(c3nn(C)c(=O)n3-c3ccccc3)C2)c(=O)c1C (centres undefined) | i | i
COc1ccc(-c2nnc(NC(C)=O)o2)c(OC)c1 | + | /
O=c1[nH]c2sc3c(c2c(=O)n1-c1ccccc1)CCCC3 | i | i
O=C(CSc1nc(=O)n(Cc2ccco2)c2c1CCC2)NC1CCCCC1 | i | i
CC(C)(C)N1CC(c2nc3ccccc3n2Cc2ccccc2)CC1=O (centres undefined) | + | /
COc1ccc(C(=O)Nc2sc3c(c2-c2nc4ccccc4s2)CCN(C(C)C)C3)cc1OC | + | /
CC(=O)c1ccc(N2CCN(C(=O)c3cc(-c4cccs4)nn3C)CC2)cc1 | i | i
COc1ccc(-c2ccc(N3CCC(C(=O)N4CCN(C)CC4)CC3)nn2)cc1 | i | i
COc1cccc2cc(C(=O)NCC3CCN(c4ncccn4)CC3)c(=O)oc12 | + | i
CC(C)n1nccc1-c1nnc(NC(=O)c2ccc(Cl)cc2Cl)o1 | i | i
O=C(Nc1ccc2c(c1)OCO2)C1CCN(c2ccc(-c3ccc(Cl)cc3)nn2)CC1 | + | i
COc1cc(COCC2CCN(CC(=O)Nc3cccc(Cl)c3)CC2)cc(OC)c1 | i | i
O=S(=O)(Nc1ccc2c(c1)OCCO2)c1c(Cl)cccc1Cl | i | i
O=C(/C=C/c1cccs1)NCC1CCN(C(=O)c2cc3ccccc3o2)CC1 | + | i
Cc1ccccc1Cn1c(=O)c2c(nc3n(C(C)c4ccccc4)c(C)cn23)n(C)c1=O (centres undefined) | i | i
COc1ccc(OCC(=O)Nn2cnc3c(cnn3-c3ccccc3)c2=O)cc1 | i | i
O=S(=O)(Oc1c(Cl)cc(Cl)c2cccnc12)N1CCCCC1 | + | /
COc1cccc2sc(NC(=O)c3cc(C)n(C)n3)nc12 | + | i
SMILES | GluA2 TARP mod | GIRK2 act
COc1nn(C)cc1-c1nnc(SC/C=C/c2ccccc2)n1C | i | i
COc1ccc(-n2nnc3c(N4CCN(C(=O)c5ccccc5SC)CC4)ncnc32)cc1 | + | /
Cc1ccc(C(=O)N(CCN2CCOCC2)c2nc3ccc(F)cc3s2)cc1C | i | /
O=C(Nc1ccccc1)c1ccc(C(=O)Nc2ccccc2)nc1 | i | /
CCOc1ccccc1NC(=O)Cn1c(=O)n(C(C)C)c(=O)c2nscc21 | + | i
COc1cccc(CNC(=O)C(=O)Nc2cc3c4c(c2)CCC(=O)N4CCC3)c1 | i | i
COc1ccc(OC)c(-c2csc(NC(=O)c3ccc(SC(C)C)cc3)n2)c1 | i | i
COc1ccc(Cl)cc1NC(=O)C(=O)NCC(c1cccs1)N(C)C (centres undefined) | + | i
CSc1ccccc1C(=O)N(Cc1ccco1)c1nc2c(F)cccc2s1 | i | /
COc1ccc(C(=O)NCCOc2cc(C)cc(C)c2)c(OC)c1 | + | i
O=C(NCCCN1CCOC(c2ccccc2)C1)C(=O)NC1CCCCC1 (centres undefined) | / | i
COc1cccc(C2CC(C(F)(F)F)n3ncc(C(=O)NC4CCCCC4)c3N2)c1 (centres undefined) | i | /
Cc1ccc(NC(=O)Cn2c(=O)n(C3CC3)c(=O)c3nscc32)c(C)c1 | i | i
CCN1CC(c2nc3ccccc3n2Cc2ccc(Cl)cc2Cl)CC1=O (centres undefined) | + | /
C=CCN1CC(c2nc3ccccc3n2C(C)c2ccccc2)CC1=O (centres undefined) | + | /
COc1ccc(NC(=O)Nc2ccc(-c3ccc(N4CCCCC4)nn3)cc2)cc1OC | i | i
Cc1ccccc1C(=O)Nc1ccc(N2CCCC2=O)c(C)c1 | i | i
Cn1c(SCc2nc(-c3ccccc3F)no2)nc2ccccc2c1=O | / | i
CC(C)S(=O)(=O)c1ccc(C(=O)Nc2sc3c(c2C#N)CCCC3)cc1 | i | i
COc1cc(OC)cc(C(=O)Nc2nnc(-c3ccc(OC)c(OC)c3)o2)c1 | + | i
Cc1cc(NC(=O)C(=O)NCCC(O)C(C)(C)C)no1 (centres undefined) | i | i
